Source: PubChem BioAssay (several laboratories)
Rows were chosen to be rich in hits. Some 4.9% of all compounds tested hit in one or more screens of this group.
HSF-1 act – HSF-1 activators, primary screen, NIH3T3-HGL cells, MG132 stress, luminescence, single point | NIH3T3-HGL HSF-1 luciferase reporter, 8 h; 100% = twice DMSO control signal | activation, % at 9 µM | actives 1.7% (n = 300,000);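 active = mean replicate activation of at least 50% with a set share of replicates each reaching 50%; inconclusive = only one of those two conditions met; inactive = mean below 50% and too few replicates reaching it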;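 also: 0% = median of the neutral control wells and 100% = twice that signal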
HSF1 inhib – HSF1 inhibitors in luciferase reporter cells, primary screen, cell-based, NIH3T3, luminescence | activity change, negative = inhibition, % at 7.5 µM (by protocol) | NIH3T3-HGL HSE-luciferase, MG132-induced, luminescence 8 h; stronger effect = lower value | actives 0.77% (n = 300,000) | AID 2098, 2009;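 active = more than half of replicate wells show activity change below -50%, luminescence cut by over half; inconclusive = some wells, but at most half, below -50%; inactive = no replicate well below -50%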;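 also: luciferase reports HSF-1 transcriptional activity via heat shock element; 0% = median of DMSO wells and -100% = zero luminescence signal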
HSP90 inh – HSP90 inhibitors, primary screen, cell lysate, luminescence. Heat shock protein HSP 90 (rabbit reticulocyte lysate; luciferase refolding). actives 0.91% (n = 290,000). inhibition, % at 5.6 µM. Rabbit reticulocyte lysate, luciferase refolding luminescence, 3 h;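 active = inhibition above the screen-wide mean plus 3 SD, computed separately per campaign, cut at about 16% in these data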;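 also: 0% = DMSO wells and 100% = 60 µM geldanamycin wells; inhibitors lower the luminescence because luciferase stays unfolded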
dFosB activator – activators of delta FosB homodimer, primary screen, biochemical, fluorescence polarization, TAMRA-CDK5 oligo, single point; purified delta FosB; percent of positive-control signal above neutral wells; activation, % at 25 µM; AID 493131, 2011; Protein FosB (Mus musculus), P13346; actives 0.99% (n = 340,000);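 active = mean activation above about 17%, with every replicate also reaching it, limit read from the data, passing the limit was not always enough; inconclusive = only one of the two conditions met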
Target sequence (P13346 whole entry, looked up): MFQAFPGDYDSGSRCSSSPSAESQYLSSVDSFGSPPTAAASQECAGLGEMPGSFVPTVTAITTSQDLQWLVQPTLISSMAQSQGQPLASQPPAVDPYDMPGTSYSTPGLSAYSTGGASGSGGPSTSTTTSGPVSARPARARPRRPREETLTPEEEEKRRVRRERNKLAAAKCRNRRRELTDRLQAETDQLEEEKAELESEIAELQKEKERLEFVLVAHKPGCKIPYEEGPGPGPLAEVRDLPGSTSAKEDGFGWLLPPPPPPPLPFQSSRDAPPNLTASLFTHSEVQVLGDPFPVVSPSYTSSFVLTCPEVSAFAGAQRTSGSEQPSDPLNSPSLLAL
Platelet DG rel – inhibitors of platelet dense granule secretion, primary screen, cell-based, MLPCN, human platelets; human platelet-rich plasma, SFLLRN dense granule ATP release, luminescence; inhibition, %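 (compounds screened at 7.5 µM in platelet-rich plasma)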; actives 0.22% (n = 300,000);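 active = mean replicate score, as percent of positive control, at or above 50; inconclusive = mean below 50 but at least one replicate at or above 50; inactive = mean and every replicate below 50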
MPTP block – mitochondrial permeability transition pore inhibitors, primary screen, biochemical, isolated mouse mitochondria, absorbance; AID 602449, 2012; Ca2+ swelling absorbance, 30 min; inhibition, % at 10 µM; actives 1.4% (n = 360,000);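 active = inhibition of 50% or more, scaled per plate between neutral and stimulator controls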;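 also: 0% = DMSO wells given calcium and 100% = 1 mM EGTA wells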
* hit, by the source's call; ? = inconclusive; nt = not tested or not shown.

SMILES	HSF-1 act	HSF1 inhib	HSP90 inh	dFosB activator	Platelet DG rel	MPTP block
O=C(O)COc1ccc(/C=N/NC(=O)c2ccccc2Br)cc1	-74	-67*	1	-6	-1	0
O=C(/C=C/c1ccco1)OCC(=O)N1CCCCC1	nt	nt	nt	1	nt	1
COc1cccc(/C=N/Nc2nc(Nc3ccccc3)nc(-n3nc(C)cc3C)n2)c1O	-2	-5	8	41*	-43	10
CN(C(=O)c1ccc(Br)o1)C1(C)CCS(=O)(=O)C1 (stereo not given)	-3	2	3	1	19	0
O=C(CNC(=O)c1ccccc1F)NCCOc1ccccc1Cl	-17	2	-2	6	-2	0
Cc1cc(/C([O-])=C(/C(=S)Nc2ccccc2)[n+]2ccccc2)c(C)n1-c1ccccc1	-61	-61*	-3	-18	2	1
CC(C)(C)NC(=O)C1CC(=O)OC12CCOC(C)(C)C2 (stereo not given)	-65	-58*	3	-1	-41	0
CN(c1ccccc1)c1ccc(/C=C/[N+](=O)[O-])cc1	198*	164	1	-13	15	-1
Cc1ccn2c(=O)nc(SCC(=O)c3ccc(Cl)cc3)nc2c1	-2	1	nt	-11	7	0
COc1ccc(CCC2(C)NC(=O)N(C(C)C(=O)N3c4ccccc4CC3C)C2=O)cc1 (stereo not given)	nt	nt	nt	2	nt	-2
Cc1ccc(N=C2NC(=O)/C(=C/c3cccn3C)S2)cc1C	54*	29	3	nt	14	1
COCCN(C(=O)Nc1ccc(OC)cc1)c1nc2ccccc2s1	0	-16	-3	-2	0	0
COc1ccccc1-c1cc(C(F)(F)F)nc(S(=O)(=O)CCCC(=O)Nc2cc(C)on2)n1	19	16	-1	-5	nt	-3
Cc1cccc(N2CCN(C(=S)Nc3ccc4nc5n(c(=O)c4c3)CCCCC5)CC2)c1C	nt	nt	0	-5	nt	-1
O=C(c1ccco1)N1N=C(c2ccccc2)CC1c1ccc2nccnc2c1 (stereo not given)	49	20	-1	-3	-8	2
O=C(Nc1ccccc1)c1ccc2nc(-c3ccco3)c(-c3ccco3)nc2c1	56*	22	3	-20	-4	2
Cc1cc(N(C)C)c(C#N)c(NCc2ccccc2)n1	93*	50	-2	5	2	1
Cc1ccccc1C(=O)N1CCC2CC1c1cc(Cl)ccc12 (stereo not given)	nt	nt	nt	4	nt	0
CCCNC(=O)c1ccc2c(c1)nc(C)n2-c1cccc(Cl)c1	12	0	-2	-4	1	1
CCN(CCNC(=O)CS(=O)(=O)Cc1nc(-c2cccc(OC)c2)oc1C)c1ccccc1	78*	54	1	-9	6	2
COc1ccc(C(=O)OCC(=O)Nc2nc3c(F)c(F)c(F)cc3s2)cc1OC	2	-7	4	0	-2	0
CC(=O)NC(=S)Nc1ccc(NC(=O)COc2ccc(Cl)cc2)cc1	64*	32	-1	-5	-1	4
COc1ccc(-c2cc(C(=O)N3CCCCCC3)no2)cc1	60*	25	10	-8	-1	-2
CCOC(=O)/C(=N/Nc1ccc(Cl)cc1)Sc1nnnn1-c1ccc(C)cc1	74*	55	-2	12	12	6
COc1ccccc1N1C(=O)S/C(=C\c2ccc(C)s2)C1=O	12	11	0	-3	5	1
SMILES	HSF-1 act	HSF1 inhib	HSP90 inh	dFosB activator	Platelet DG rel	MPTP block
Cc1cc2oc3ccc(NCCCN4CCOCC4)cc3c(=O)c2cc1C	12	18	nt	-2	1	1
OCCN(Cc1ccccc1)Cc1cccc(Cl)c1Cl	-82	-80*	3	-3	-1	2
CCOC(=O)N1c2ccccc2C=CC1OCC (stereo not given)	-11	0	6	nt	0	nt
NS(=O)(=O)c1ccc(NC(=O)COC(=O)/C=C/c2ccc([N+](=O)[O-])cc2)cc1	32	18	3	2	-4	0
Cc1ccc(C(=O)NC(Cc2cccc(C(F)(F)F)c2)C(=O)O)cc1 (stereo not given)	nt	nt	nt	5	nt	0
Cc1ccc(/C=N/Nc2ccc(C(=O)O)cc2)s1	-79	-76*	79*	-4	83*	0
CC(=O)Nc1ccc(Nc2nc(-c3cc4ccccc4oc3=O)cs2)cc1	-3	17	-4	-7	22	1
CN(C)c1ccc2c(c1)C(=NO)c1ccccc1-2	nt	nt	nt	-9	nt	-1
CS(=O)(=O)c1ccc(C(=O)OCC(=O)NC23CC4CC(CC(C4)C2)C3)cc1[N+](=O)[O-]	51*	26	1	2	7	1
O=C(NNC(=O)c1sc2cccc(Cl)c2c1Cl)NC1CCCCC1	14	10	0	7	-1	-4
CCOc1cc(C(=S)N2CCOCC2)ccc1OS(=O)(=O)c1ccc(OC)cc1	-83	-78*	4	-5	2	0
CN(C)CCc1cc2c(c3c1ccc1ccccc13)OCO2	5	1	2	47*	-6	4
COc1ccc(S(=O)(=O)N2CCOCC2)cc1NC(=O)CCCOc1ccc(C(C)=O)cc1	nt	nt	nt	nt	nt	-1
COC(=O)c1cccc(NC(=S)Nc2ccccc2Cl)c1	1	-10	-4	-5	5	9
OC(CNCc1ccccc1)COc1ccccc1 (stereo not given)	-8	1	nt	-5	-1	-1
Cc1cc(C)nc(-n2nc(C)c(Sc3ccc(F)cc3)c2N)n1	62*	31	-4	-1	4	-1
C=C1C(=O)C2=CC1CCC(=O)C1(C)CCC(OC(C)=O)C(C)(C)C1CC2O (stereo not given)	89*	89*	nt	-5	nt	1
Cc1cccc(NC(=O)Cn2cnc3c(cnn3-c3ccc(F)cc3)c2=O)c1C	-5	-2	3	49*	21	-2
N/C(=N\N=Cc1ccc2c(c1)OCO2)NN=Cc1ccc2c(c1)OCO2	nt	nt	nt	42*	nt	3
Nc1c(C(=O)Nc2cccc(F)c2)nnn1-c1ccc2c(c1)OCCO2	-1	15	9	8	13	1
COc1ccccc1NC(=O)C(C)N(C)Cc1ccc(Cl)s1 (stereo not given)	0	-3	4	-11	-2	-1
COc1cc(/C=N/NC(=O)c2cc(C)oc2C)ccc1O	-70	-61*	0	5	-1	1
